Sampled rows, rich in hits. Any-hit rate of the full collection: about 1.2%.
S1P2 agonist: agonists of human S1P2 receptor; O95136; S1P2-expressing cell line, agonist reporter read-out; activation, % at 4.5 µM; 97,000 compounds, 0.46% hits; AID 729; in the data active = activation above about 16%
GALR2 ag: GALR2 (human) receptor agonism | AID 803 | 140,000 compounds, 0.48% hits | GALR2-expressing cells, agonist activation read-out | O43603 | activation, % (concentration not given with the values); in the data active = activation above about 5%, passing the limit was not always enough
Target sequence (O43603 whole entry, looked up): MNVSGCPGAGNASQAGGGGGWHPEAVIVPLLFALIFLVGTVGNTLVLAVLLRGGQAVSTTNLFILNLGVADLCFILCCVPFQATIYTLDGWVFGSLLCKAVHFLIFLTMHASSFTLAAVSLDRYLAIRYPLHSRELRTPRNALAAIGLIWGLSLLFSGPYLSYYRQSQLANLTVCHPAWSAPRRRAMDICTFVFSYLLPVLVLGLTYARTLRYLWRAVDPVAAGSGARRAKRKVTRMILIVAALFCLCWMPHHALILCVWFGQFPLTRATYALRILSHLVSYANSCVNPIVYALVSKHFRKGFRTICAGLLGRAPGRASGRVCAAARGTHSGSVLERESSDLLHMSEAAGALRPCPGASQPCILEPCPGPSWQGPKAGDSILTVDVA
GALR2 blocker: GALR2 (human) receptor antagonism | O43603 | GALR2-expressing cells, antagonist mode | inhibition, % at 4 µM | 140,000 compounds, 0.39% hits | AID 828;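 note: cells stimulated with galanin 1-16 at roughly its EC80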
S1P2 blocker: antagonists of human S1P2 receptor | AID 736 | inhibition, % at 5 µM | cell-based S1P2 antagonist assay, inhibition at 5 uM | 97,000 compounds, 0.21% hits | O95136; in the data active = inhibition above about 45%;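 note: CRE beta-lactamase reporter cells expressing human S1P2 stimulated with S1P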
GALR2 ant conf: GALR2 (human) antagonism confirmed; shares compounds with GALR2 blocker; GALR2-expressing cells, antagonist mode, inhibition; inhibition, % at 4 µM; 480 compounds, 60% hits;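 note: cells stimulated with galanin at about its EC80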
BLA inhib ctr: beta-lactamase inhibition, GALR2 counterscreen; shares compounds with GALR2 blocker; CHO NFAT-BLA reporter, beta-lactamase FRET, thapsigargin-stimulated; inhibition, % at 4.2 µM; 480 compounds, 36% hits; AID 867;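 active = inhibition above the mean inhibition across tested compounds plus 3 SD, cut at about 27% in these data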
Of the large screens only hits and unclear results are named; the others gave an inactive call (follow-up assays come after a bar, where shown). Cut-off read from the data, not from the text of the source, unless noted: active = inhibition above about 27%; inactive = the rest.

O=C(/C=C/c1ccc(Cl)cc1)NC(=S)Nc1ccc(NC(=O)c2ccco2)cc1	GALR2 blocker 46 (no result: S1P2 agonist, S1P2 blocker) | GALR2 ant conf 53 | BLA inhib ctr inactive
COc1ccc(C(=O)c2cc([N+](=O)[O-])ccc2N2CCOCC2)cc1	GALR2 blocker 34 (no result: S1P2 agonist, S1P2 blocker) | GALR2 ant conf 28 | BLA inhib ctr 49
O=C(NC(Nc1nc2ccc([N+](=O)[O-])cc2s1)(C(F)(F)F)C(F)(F)F)c1ccccc1Cl	GALR2 blocker 96.5 (no result: S1P2 agonist, S1P2 blocker) | GALR2 ant conf 94.2 | BLA inhib ctr 91.0
O=c1c(O)c(-c2cccs2)oc2ccccc12	GALR2 blocker 29 | GALR2 ant conf 31 | BLA inhib ctr 37
Cc1cccc(Nc2cc(C)c3c(O)cccc3n2)c1C	none (no result: S1P2 agonist, S1P2 blocker)
Cc1nc([N+](=O)[O-])c(Sc2nc3ccccc3n2C)n1Cc1ccccc1	GALR2 blocker 31 (no result: S1P2 agonist, S1P2 blocker) | GALR2 ant conf inactive | BLA inhib ctr inactive
COc1ccc(-c2nnc(SCc3nc4ccccc4s3)n2C(C)C)cc1	GALR2 blocker 29 | GALR2 ant conf inactive | BLA inhib ctr inactive
CCn1cc(C(=O)NC(C)C23CC4CC(CC(C4)C2)C3)cn1 (centres undefined)	none (no result: S1P2 agonist, S1P2 blocker)
Cc1ccccc1-n1c(CSC(=N)N)nc2ccccc2c1=O	GALR2 blocker 31 | GALR2 ant conf inactive | BLA inhib ctr inactive
CCn1c2ccc(C)cc2c2nc3cc(C(=O)O)ccc3nc21	GALR2 blocker 28 (no result: S1P2 agonist, S1P2 blocker) | GALR2 ant conf 34 | BLA inhib ctr inactive
Cc1cccc(NS(=O)(=O)c2cc(C(=O)N3CCc4ccccc4C3)ccc2Cl)c1C	none
CN(C)CCCN1C(=O)c2cccc3c([N+](=O)[O-])ccc(c23)C1=O	GALR2 blocker 56.4 (no result: S1P2 agonist, S1P2 blocker) | GALR2 ant conf 47.8 | BLA inhib ctr 30.6
CCCOc1ncnc2c1[nH]c1ccccc12	GALR2 blocker 29 | GALR2 ant conf 28 | BLA inhib ctr inactive
O=C1C=CCC(/C=C/c2ccccc2)O1 (centres undefined)	none (no result: S1P2 agonist, S1P2 blocker)
C/C(CC(=O)Nc1ccc2c(c1)OCO2)=N\NC(=O)C(c1ccccc1)c1ccccc1	none (no result: S1P2 agonist, S1P2 blocker)
Cc1ccc(-c2cc(C(=O)N(C)Cc3cnn(C)c3C)c3cc(Br)ccc3n2)cc1	GALR2 blocker 28.1 (no result: S1P2 agonist, S1P2 blocker) | GALR2 ant conf inactive | BLA inhib ctr inactive
COc1ccc(-c2noc(CCC(=O)Nc3ccc4c(c3)OCCO4)n2)cc1	GALR2 blocker 28.4 | GALR2 ant conf inactive | BLA inhib ctr inactive
C(=N\Nc1nc2ccccc2[nH]1)/c1cccs1	GALR2 blocker 28.8 | GALR2 ant conf inactive | BLA inhib ctr inactive
CC(C)CCNC(=O)CN(CC1CCCO1)C(=O)CCC(=O)Nc1ccccn1 (centres undefined)	none
N#Cc1c(-c2ccco2)nc(SCc2ccc(F)cc2)[nH]c1=O	none
CCCn1c(N)c(C(=S)NC(=O)C2CC2)c(=O)n(C)c1=O	none (no result: S1P2 agonist, S1P2 blocker)
CC(C)OC(=O)CSc1nc2ccccc2s1	GALR2 blocker 34 | GALR2 ant conf inactive | BLA inhib ctr inactive
CCCCCOc1ccc(Br)cc1CSC(=N)N	GALR2 blocker 33.3 (no result: S1P2 agonist, S1P2 blocker) | GALR2 ant conf 37.7 | BLA inhib ctr 76.9
CC(=O)Nc1ccccc1O	none (no result: S1P2 agonist, S1P2 blocker)
CCN(CC)c1ccc(/C=N/Nc2nc3ccccc3[nH]2)cc1	GALR2 blocker 41.7 (no result: S1P2 agonist, S1P2 blocker) | GALR2 ant conf 35.1 | BLA inhib ctr inactive
Nc1ccc2c(C(F)(F)F)cc(=O)oc2c1	GALR2 blocker 39 | GALR2 ant conf inactive | BLA inhib ctr 46
CC(=O)N1CCCc2cc(S(=O)(=O)N3CCC(C)CC3)ccc21	none (no result: S1P2 agonist, S1P2 blocker)
O=C(COc1ccc2ccccc2c1)Nc1ccc2c3c(cccc13)CC2	none (no result: S1P2 agonist, S1P2 blocker)
O=C(NCc1cccnc1)/C(=C/c1ccc(-c2cccc(C(F)(F)F)c2)o1)NC(=O)c1ccccc1	none
CCCn1c(NC(=O)c2ccc(Cl)c(S(=O)(=O)N3CCCC3)c2)nc2ccccc21	none
CCCn1c(C)nc2c(c1=O)c1nc3ccccc3nc1n2CCc1ccccc1	none
Cc1ccccc1NC(=O)CC(O)(C(F)(F)F)C(F)(F)F	none
O=C(Nc1ccccc1)Nc1cc(OCC(F)(F)F)cc(OCC(F)(F)F)c1	GALR2 blocker 27 (no result: S1P2 agonist, S1P2 blocker) | GALR2 ant conf inactive | BLA inhib ctr inactive
O=C(C1=NN(c2ccccc2)C2C(=O)N(c3ccccc3)C(=O)C12)c1ccccc1 (centres undefined)	none (no result: S1P2 agonist, S1P2 blocker)
CC(C)CNC(=O)COC(=O)c1c2c(nc3ccccc13)/C(=C/c1cccs1)CC2	GALR2 blocker 31 (no result: S1P2 agonist, S1P2 blocker) | GALR2 ant conf 38 | BLA inhib ctr 44
